# Assay results reported in PubChem BioAssay AID686964 (The Scripps Research Institute Molecular Screening Center, 2013).
# Out of some 370,000 compounds screened, about 1,100 (0.3%) were called active. This excerpt belongs to a sample that is enriched for actives. Unmarked numbers belong to inactive results. No stated cut-off is given here; in the data, active means inhibition above about 13%; inactive means the rest.
# Biological target: Methyl-CpG-binding domain protein 2 (Homo sapiens) (UniProt Q9UBB5)
# Sequence (Q9UBB5 whole entry, looked up, the tested form may be a part): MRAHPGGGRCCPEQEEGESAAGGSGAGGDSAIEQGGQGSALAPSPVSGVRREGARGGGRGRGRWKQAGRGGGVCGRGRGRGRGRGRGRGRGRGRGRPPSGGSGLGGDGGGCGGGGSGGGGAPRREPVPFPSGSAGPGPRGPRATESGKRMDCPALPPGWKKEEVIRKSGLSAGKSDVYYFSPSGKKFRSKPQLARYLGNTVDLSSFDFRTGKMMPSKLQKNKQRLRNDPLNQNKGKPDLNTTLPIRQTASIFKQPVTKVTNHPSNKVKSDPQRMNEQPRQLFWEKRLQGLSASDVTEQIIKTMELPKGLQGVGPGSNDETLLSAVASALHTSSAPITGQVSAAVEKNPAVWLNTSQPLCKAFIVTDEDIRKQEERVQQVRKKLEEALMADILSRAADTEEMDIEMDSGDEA
# Assay: MBD2-DBD methyl-oligonucleotide interaction blockers – biochemical, TR-FRET, DNA-binding domain, human, primary screen (AID 686964)
# Conditions: MBD2 binding to methylated oligonucleotide, at 4.4 µM, active compounds read high
row,SMILES,inhibition
1,CO[C@H]([C@H](C)/C=C/N(C)C=O)[C@@H](C)C(=O)CC[C@H](C)[C@H](O)[C@H](C)[C@H]1OC(=O)/C=C/C(C)=C/[C@H](O)[C@H](OC)C[C@@H]2C=CC[C@@H](C[C@H](OC)[C@@]3(CO3)[C@@H](OC)C[C@@H](OC)[C@@H]1C)O2,3.68%
2,CN(C)C(=O)Oc1cc(=O)n2c3c(cccc13)CCC2,-1%
3,O=C1NC(=O)N(Cc2ccco2)C(=O)/C1=C\c1ccc(-c2ccc(F)cc2)o1,31.9% (active)
4,COC(=O)C1=C(c2ccccc2OCc2ccccc2)C[C@@H]2CC[C@H]1N2C(=O)NCc1ccc(OC)cc1,-6.77%
5,COc1cc2nc(N3CCN(C(=O)[C@@H]4CCCO4)CC3)nc(N)c2cc1OC,2.48%
6,COP(=O)(Sc1ccccc1)C(Cc1ccccc1)NC(=O)OCc1ccccc1 (stereo not given),1.01%
7,CC(C)c1ccc(-n2c(O)c(/C=N/N3CCOCC3)c(=O)[nH]c2=S)cc1,-0.85%
8,Cc1ccnc(-n2c(C)cc(/C=C3\C(=O)NC(=S)N(C)C3=O)c2C)c1,-7.85%
9,Cc1cc(/C=C2/C(=O)NC(=O)N(Cc3ccco3)C2=O)c(C)n1-c1ccc(C(=O)O)cc1,23.8% (active)
10,COc1ccc(N2C(=O)/C(=C/c3ccco3)C(=O)NC2=S)cc1,32% (active)
11,O=C(O)CCn1cc(C=C2C(=O)NC(=S)NC2=O)c(-c2cccc(Br)c2)n1,2.88%
12,Cc1ccccc1CCC[C@@H](CC1CCCCC1)CN(C)C(=O)Oc1ccccc1,-0.69%
13,O=C(O)C1CSC(c2cccnc2)N1 (stereo not given),-2.74%
14,CSc1ccc(C(=O)C2CCCN(Cc3ccn[nH]3)C2)cc1 (stereo not given),-7.23%
15,CC(C)(C)[C@]1(O)C[C@@H]2OC(=O)C[C@@]23C(=O)O[C@@H]2OC(=O)[C@H](O)[C@]213,-1.05%
